Measurements published in PubChem BioAssay (NCI).
This is part of a sample that, as a whole, favours compounds with a hit. Of some 83,000 tested, about 20% had one in any assay.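 Growth was measured after 48 h exposure to one concentration of compound in 96-well plates. Values under 10 count as active.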 A number with no mark means an inactive call. Activity calls are given as the source filed them.

How the values were obtained:
Assay in all cases: NCI-60 one-dose screen, 48 h (100 = growth as untreated, 0 = no growth, -100 = all killed)
Details in all cases: 10 µM unless noted
[1] = system: SK-MEL-2 melanoma
[2] = system: EKVX NSCLC
[3] = system: SN12C renal
[4] = system: UO-31 renal
[5] = system: TK-10 renal
[6] = system: ACHN renal
[7] = system: CAKI-1 renal
[8] = system: A498 renal
[9] = system: CCRF-CEM leukemia
[10] = system: MOLT-4 leukemia

| SMILES | growth [1] | growth [2] | growth [3] | growth [4] | growth [5] | growth [6] | growth [7] | growth [8] | growth [9] | growth [10] |
| --- | --- | --- | --- | --- | --- | --- | --- | --- | --- | --- |
| O=C(Nc1ncc(Cc2ccccc2)s1)c1ccc2c(c1)OCCCO2 | 30.6% | 36.7% | 40.4% | 48.1% | 55.9% | 34% | 25.3% | -2.27% (active) | 16.2% | 21.4% |
| O=C1/C(=C/c2ccc(F)cc2)CN(C(=O)C(Cl)Cl)C/C1=C\c1ccc(F)cc1 | -16% (active) | -17.9% (active) | -72.5% (active) | -83.4% (active) | -59.8% (active) | -98.3% (active) | -55.4% (active) | -84.3% (active) | 2.43% (active) | -18.2% (active) |
| N#CC1CCc2c(c(-c3ccc4nc(N)sc4c3)nc3ccc4[nH]ncc4c23)C1 (stereo not given) | 51.7% | 64.8% | 62.5% | 31.2% | 41.6% | 29.6% | 11.3% | -3.66% (active) | 42.6% | 17.2% |
| Cc1cccc(Oc2ccc(Nc3ncnc4ccc(NC(=O)CN5CCN(C)CC5)cc34)cc2Cl)c1 | -70.7% (active) | 25.1% | 46.4% | 22.2% | 18.8% | -7.41% (active) | 12.9% | 5.9% (active) | 4.6% (active) | 3.77% (active) |
| COc1ccc(N2CCC(=S)NC2=S)cc1 | 115% | 104% | 98% | 84.3% | 96% | 104% | 85% | 108% | 102% | 98.9% |
| Cc1ccc(-c2nc(SCc3nc4cc(Cl)c(Cl)cc4[nH]3)[nH]c(=O)c2C#N)cc1 | 90.1% | 96.4% | 102% | 81.7% | 99.3% | 106% | 88.3% | 112% | 111% | 101% |
| COc1cc(OC)c(/C=C/C(=O)c2c(O)cc(OC)c(C3CCN(C)CC3)c2OC)c(OC)c1 | -57.8% (active) | 22.9% | 4.89% (active) | -76.2% (active) | -82.5% (active) | -98.3% (active) | -62.8% (active) | 17.8% | -19.3% (active) | -34.4% (active) |
| Cc1ccc2c(=O)cc(C(=O)Nc3sc4c(c3C(=O)NCc3cccnc3)CCCC4)oc2c1C | 109% | 103% | 95.3% | 78.5% | 116% | 96.8% | 90.6% | 89.1% | 93% | 90.3% |
| CCCn1nc(C(=O)N(C)Cc2ccccc2)c2c1CCC(N1CCc3ccccc31)C2 (stereo not given) | 106% | 95.2% | 98.9% | 81.4% | 105% | 96% | 86.7% | 95.9% | 96.6% | 89.9% |
| Cc1ccc2nc(/C(C#N)=C(/CCCO)NC(Cc3ccccc3)C(=O)OCc3ccccc3)[nH]c(=O)c2c1 (stereo not given) | 96.8% | 95.6% | 103% | 112% | 126% | 107% | 90.2% | 210% | 164% | 112% |
| CCCCNc1cc(-c2cn[nH]c2-c2cc(C)cc(OC)c2)nc(-c2cccnc2)n1 | 115% | 88.3% | 95.3% | 62.3% | 97.2% | 96.7% | 66.2% | 64.4% | 84.7% | 82.6% |
| O=C(CI)NC(=O)NC(=O)NCc1ccccc1 | 69.4% | 93.6% | 33% | -20.6% (active) | 74.7% | -45.5% (active) | 5.31% (active) | 91.2% | -23.8% (active) | -24.5% (active) |
| COc1cccc(Nc2ncnc3cc(NC(=O)CCl)ccc23)c1 | -45.3% (active) | -24.4% (active) | -74.7% (active) | -93.9% (active) | -13.2% (active) | -97.6% (active) | -97.2% (active) | -5.63% (active) | -26.9% (active) | -31% (active) |
| COc1ccc(/C=C/C(=O)c2ccc(NC(=O)CSc3nc4c([nH]3)c(=O)n(C)c(=O)n4C)cc2)cc1OC | 110% | 88.5% | 85.3% | 90.8% | 97.9% | 94.4% | 84.7% | 71.7% | 66% | 72.4% |
| COc1ccc(Cn2cc3c(c2-c2ccccc2)CCc2cnoc2-3)cc1 | 64.6% | 44.1% | 37.3% | 36.5% | 91.9% | 46.6% | 34% | 33.3% | 8.41% (active) | 25.5% |
| COC(=O)c1ccc(NC(=O)Nc2ccc(C(=O)OC)cc2)cc1 | 88% | 118% | 78.9% | 96.9% | 101% | 104% | 124% | 81.3% | 90.8% | 79.9% |
| COc1cc(/C=C2\CN(S(=O)(=O)c3ccccc3)C/C(=C\c3cc(CN4CCCCC4)c(O)c(OC)c3)C2=O)cc(CN2CCCCC2)c1O | 104% | -36.4% (active) | -42.4% (active) | -96.6% (active) | -38.8% (active) | 27.9% | -89.2% (active) | 95% | -2.62% (active) | -20.6% (active) |
| O=C(/C=C/c1ccc(Cl)cc1)c1cccc(OCCCOc2cccc(C(=O)/C=C/c3ccc(Cl)cc3)c2)c1 | 107% | 107% | 103% | 86.1% | 95.6% | 99.6% | 95.4% | 94.9% | 92.9% | 93.3% |
| CC1CCN(C(=S)SCC(=O)NC(=O)c2ccccc2)CC1 | 102% | 102% | 109% | 92% | 99.8% | 112% | 102% | 99.6% | 106% | 93.6% |
| Cc1ncc(C(=O)Nc2ccc(CN3CCN(C)CC3)c(C(F)(F)F)c2)cc1C#Cc1cnc(N)c2ncccc12 | -29.8% (active) | 42.8% | -20.3% (active) | -9.37% (active) | 46.3% | 0.608% (active) | 7.54% (active) | -6.89% (active) | -1.21% (active) | -24.9% (active) |
| CN(CCCNC(=O)CCOCCOCCOCCNC(=O)Cc1ccc2ccc3cccc4ccc1c2c34)CCCNc1cc(-c2ccc3ccccc3c2)nc2ccccc12 | -70.4% (active) | -65.8% (active) | -75.3% (active) | -73.4% (active) | -84.2% (active) | -78.8% (active) | -82.4% (active) | -86.6% (active) | -78.6% (active) | -83.7% (active) |
| Cn1cc(-c2nn3cc(-c4cccs4)nc3s2)c2cc(F)ccc21 | 35% | 47.7% | 36% | 35.8% | 53.7% | 43.5% | 27.8% | 7.55% (active) | 21.9% | 22.3% |
| O=C1c2ccccc2C(=O)c2c1cc1c(c2[N+](=O)[O-])OCO1 | -30.8% (active) | 22.9% | 13.9% | -3.07% (active) | -14.8% (active) | -18.6% (active) | 2.82% (active) | -44.9% (active) | 22.9% | 28.7% |
| CN(Cc1ccccc1)c1nc(Cl)c(C2CC(c3ccccc3)=NN2c2ccccc2)s1 (stereo not given) | 78.5% | 85.3% | 103% | 81.5% | 115% | 102% | 68.7% | 105% | 94.3% | 97.1% |
| CNC(=O)c1cc(Oc2cccc3nc(NC(=O)Nc4cc(C(F)(F)F)ccc4Cl)ccc23)ccn1 | 119% | 99.5% | 93.5% | 105% | 111% | 101% | 85.8% | 109% | 80.8% | 89.5% |
| COc1cc(/C=N/Nc2ccc(Br)cc2)cc(OC)c1OC | 73% | 63.9% | 69.7% | 35% | 97.2% | 31.6% | 10.2% | 60% | 31.1% | 44.1% |
